Consider 76 molecules from PubChem BioAssay AID588517 (NMMLSC, 2011).

Molecules are shown by their SMILES. In all, about 1,700 compounds went through this assay and about 65 (4%) were called active.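 How the source made its calls: active means fluorescence ratio to DMSO above its plate's cutoff, the plate mean ratio plus 5 SD (cut at about 210% in these data); inactive means the rest.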 The list is a sample of the results.

The assay in a line: intrinsic fluorescence of compounds, yeast control strain – S. cerevisiae AD/pABC3, flow cytometry, Cherry Pick1 set, artefact control for antifungal efflux pump inhibitor project, confirmation (AID 588517).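 Further: unstained yeast with no Nile Red so the signal is compound autofluorescence.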 The note with it: S. cerevisiae AD/pABC3, compound fluorescence, at 10 µM, stronger effect = higher value. (In general: In flow cytometry, cells or beads pass a laser one at a time.)
`Cc1nn(C)cc1C(=O)Nc1ccccc1Br`: the fluorescence ratio to DMSO is 85.7% (inactive). The result for `Cc1cc(/C=N/NC(=O)CC2(C)OCCO2)c(C)n1-c1ccc(Cl)c(Cl)c1` reads 102% (inactive). In the case of `Cc1ccc(Cn2nnc3c(=O)[nH]c(C4CCN(S(=O)(=O)/C=C/c5ccccc5)CC4)nc32)cc1`, the fluorescence ratio to DMSO is 110% (inactive). On to `NNC(=O)COc1ccc(C2SCCS2)cc1`, for which the fluorescence ratio to DMSO is 85.2% (inactive). For the molecule `O=C(OCc1ccc(-c2ccccc2)cc1)c1cccc(O)c1`, the fluorescence ratio to DMSO is 116% (inactive). For the molecule `CCc1ccc(NC(=O)Cn2ncn3c(cc4ccccc43)c2=O)cc1`, the fluorescence ratio to DMSO is 105% (inactive).

On to `COc1ccc(C(=O)NC2CCCc3c2cnn3-c2cccc(C)c2C)c(OC)n1` (stereo unspecified), for which the fluorescence ratio to DMSO is 92.9% (inactive). For `CCOc1ccc(C2/C(=C(/O)c3ccc4c(c3)CC(C)O4)C(=O)C(=O)N2CCCn2ccnc2)cc1` (stereo unspecified), the fluorescence ratio to DMSO was 107% (inactive). The result for `COc1ccc2[nH]c3c(C)c4cc[n+](C)cc4c(C)c3c2c1` reads 115% (inactive). Turning to `COc1cccc(NC(=O)CN(C)C(=O)/C=C/c2cc(OC)ccc2OC)c1`, the fluorescence ratio to DMSO was 91.9% (inactive). The result for `O=C(/C=C/c1c(Cl)cccc1Cl)NCc1ccccc1` reads 98.2% (inactive); that for `COc1ccccc1NC(=O)C1CCCN1S(=O)(=O)c1ccc(Cl)cc1` (stereo unspecified), 108% (inactive). The result for `CCOc1ccc2nc(Cl)c(C3CC(c4ccccc4)=NN3C(=O)c3cccs3)cc2c1` (stereo unspecified) reads 95.5% (inactive). The result for `COc1ccccc1CSc1ncc(-c2ccc([N+](=O)[O-])cc2)[nH]1` reads 110% (inactive).

For `O=C(Cn1c(COc2ccccc2)nc2ccccc21)Nc1cc(Cl)c(Cl)cc1Cl`, the fluorescence ratio to DMSO was 93.4% (inactive).

Turning to `O=C1NC(=O)C2C1C(c1ccc([N+](=O)[O-])cc1)=NN2Cc1ccccc1` (stereo unspecified), the fluorescence ratio to DMSO is 152% (inactive).

Turning to `O=C(NCc1ccccc1)C(=O)NCC1OCCN1S(=O)(=O)c1ccc(Br)cc1` (stereo unspecified), the fluorescence ratio to DMSO was 90.8% (inactive). The result for `COc1ccc(C(=O)C2CCCN(Cc3cccn3-c3ccccn3)C2)c(C)c1` (stereo unspecified) reads 109% (inactive); that for `CCCCCC(=O)Nc1ccc(C(=O)N/N=C/c2ccc([N+](=O)[O-])cc2)cc1`, 103% (inactive). As for `COc1ccccc1/C=C/C=N/n1c(-c2ccc(Cl)cc2Cl)n[nH]c1=S`, the fluorescence ratio to DMSO is 101% (inactive). As for `CC(/C=C/c1ccccc1)=N\NC(=O)C1CC1(C)c1ccccc1` (stereo unspecified), the fluorescence ratio to DMSO is 94.4% (inactive).

Take `CSCCC(NS(=O)(=O)c1ccc(C)cc1)C(=O)N1CCCC1` (stereo unspecified): the fluorescence ratio to DMSO was 90.1% (inactive).

In the case of `CC[n+]1cc(C)ccc1/C=C/c1ccc(N(C)C)cc1`, the fluorescence ratio to DMSO was 1680% (active). The result for `CCCc1nnc(SCC(=O)Nc2ccc(C(=O)OCC)cc2)o1` reads 116% (inactive); that for `C=CCC[C@@H](Cc1ccc(F)cc1)C(=O)OC[C@H](Cc1c[nH]c2ccccc12)NC(=O)[C@@H](CC=C)CC(=O)N(CCO)Cc1ccccc1`, 92.1% (inactive); that for `CCCc1nc(N2CCN(C)CC2)c2sc(=S)n(-c3ccccc3)c2n1`, 99.3% (inactive). The result for `Cc1ccc2c(c1)NC(=O)[C@@]1(C)[C@@H](c3ccccc3)[C@H]3COc4ccc(Cl)cc4[C@@H]3N1C2=O` reads 103% (inactive). In the case of `O=C(CNC(=O)c1ccc(-c2ccccc2)cc1)OCc1ccc(Cl)cc1`, the fluorescence ratio to DMSO is 110% (inactive).

`CC(/C=N/NC(=O)c1cc(-c2ccc3ccccc3c2)n[nH]1)=C\c1ccco1`: the fluorescence ratio to DMSO is 88.7% (inactive). `COc1ccc(/C=C(\C#N)c2c[nH]c3ccccc23)cc1`: the fluorescence ratio to DMSO was 106% (inactive). The result for `COc1ccc(C(=O)NC(=S)Nc2ccc(N3CCCC3)cc2)cc1OC` reads 102% (inactive); that for `Cc1ccc(Cn2c(C)nc3c(c2=O)c2nc4ccccc4nc2n3Cc2ccco2)cc1`, 105% (inactive). On to `CCOc1ccc(/C=C2\SC(=S)N(NC(=O)c3ccncc3)C2=O)cc1OC`, for which the fluorescence ratio to DMSO was 100% (inactive).

Take `C[n+]1ccc(/C=C/c2c[nH]c3ccccc23)cc1`: the fluorescence ratio to DMSO is 385% (active). On to `COc1ccc(NC(=S)N2CCc3cc(OC)c(OC)cc3C2)cc1`, for which the fluorescence ratio to DMSO is 102% (inactive). The result for `CN1CCN(S(=O)(=O)c2ccc(NC(=S)NC(=O)C3CC3)cc2)CC1` reads 106% (inactive).

On to `Cc1cc(C)cc(NC(=O)C(OC(=O)c2ccc(O)cc2)c2ccccc2)c1` (stereo unspecified), for which the fluorescence ratio to DMSO was 103% (inactive). The result for `Cc1cccc(NC(=O)COc2ccccc2C)n1` reads 95% (inactive); that for `O=S(=O)(c1ccccc1)N1CCc2ccccc21`, 163% (inactive); that for `Cc1ccc2[nH]c3c(=O)n(CC(=O)NCCc4ccc(Cl)cc4)ncc3c2c1`, 107% (inactive). As to `CC(C)C(=O)N1CCC2(CC1)Oc1ccc(F)cc1C(=O)C21CC(c2ccccc2)=NO1` (stereo unspecified), the fluorescence ratio to DMSO is 97.8% (inactive). `O=C(CSc1nnc(-c2cccnc2)n1Cc1ccco1)c1ccc(Cl)c(Cl)c1`: the fluorescence ratio to DMSO was 104% (inactive). The result for `COc1ccc2sc(-c3ccccc3OC)c(-c3ccc(OCCN4CCCC4)cc3)c2c1` reads 112% (inactive); that for `COc1ccc(C(=O)NC2CC(C)(C)Cc3c2cnn3-c2ccccc2)c(OC)c1` (stereo unspecified), 100% (inactive); that for `CCOc1ccccc1/C=c1\sc2nc(-c3ccco3)nn2c1=O`, 126% (inactive).

For `C/C(N)=C(/C#N)C(=O)COC(=O)c1cc(-c2cccc(Br)c2)nc2ccccc12`, the fluorescence ratio to DMSO was 110% (inactive).

Turning to `CCCCN1C(=O)/C(=C/C=C2/C=Cc3ccccc3N2CC)SC1=S`, the fluorescence ratio to DMSO is 68.5% (inactive). Consider `CC1CCc2c(sc(NC(=O)c3ccc(Cn4cc(Br)cn4)o3)c2C(N)=O)C1` (stereo unspecified), for which the fluorescence ratio to DMSO was 100% (inactive). In the case of `O=C(Cc1ccc(Br)cc1)N1CCN(c2ccccn2)CC1`, the fluorescence ratio to DMSO is 98.2% (inactive). The result for `Cc1ccc(/C=C(\C#N)C(=O)Nc2cccc3ncccc23)o1` reads 98.6% (inactive); that for `Cc1c(CCOC(=O)CC23CC4CC(CC(C)(C4)C2)C3)sc[n+]1Cc1ccc([N+](=O)[O-])cc1`, 106% (inactive).

In the case of `Cc1nn(C)cc1N1C(=O)c2cccc3c(N)ccc(c23)C1=O`, the fluorescence ratio to DMSO is 111% (inactive). Take `CCNc1c(NS(=O)(=O)c2ccc(C3CCCCC3)cc2)c(=O)oc2ccccc12`: the fluorescence ratio to DMSO was 94% (inactive).

Take `CCOC(=O)CNC(=O)CSc1nnnn1-c1cc(C)ccc1C`: the fluorescence ratio to DMSO was 101% (inactive). Turning to `O=C(CN1C(=O)C2C3CCC(C3)C2C1=O)Oc1ccc2ccccc2c1` (stereo unspecified), the fluorescence ratio to DMSO is 107% (inactive).

On to `Cc1ccc(N=C2NC(=O)/C(=C/C=C/c3ccco3)S2)cc1C`, for which the fluorescence ratio to DMSO was 104% (inactive). With `CC12CCC(C(=O)N(c3cccc(Cl)c3)C1=O)C2(C)C` (stereo unspecified), the fluorescence ratio to DMSO is 102% (inactive). The result for `O=C(CCCCCn1c(=O)[nH]c2ccccc2c1=O)NCCc1c[nH]c2ccccc12` reads 110% (inactive); that for `CCCCOc1ccc(C(=O)NCC(=O)OCC(=O)c2c(N)n(C)c(=O)n(C)c2=O)cc1`, 97.6% (inactive). The result for `CCCCCCCCCCCCCCCC(=O)OC/C=C(C)/C=C/C=C(C)/C=C/C1=C(C)CCCC1(C)C` reads 106% (inactive); that for `Cc1ccc(OCc2cc(C(=O)N(C)CCc3ccccc3)no2)cc1C`, 106% (inactive); that for `CN(C)S(=O)(=O)c1cc(C(=O)Nc2ccn(C)n2)c(Cl)cc1Cl`, 93.7% (inactive). The result for `Cc1oc2cc3oc(=O)ccc3cc2c1C` reads 104% (inactive).

In the case of `CCn1c(/C=C/c2ccc([N+](=O)[O-])o2)nc2ccccc2c1=O`, the fluorescence ratio to DMSO is 431% (active). The result for `O=C(Nc1ccc(NC(=O)c2cccs2)cc1)c1ccc2ccccc2c1` reads 109% (inactive). The result for `CSCCC(NC(=O)COc1ccccc1)C(=O)OCCOc1ccc(Br)cc1` (stereo unspecified) reads 93.4% (inactive).

Take `O=C(Cc1ccccc1)NCC1OCCc2ccccc21` (stereo unspecified): the fluorescence ratio to DMSO was 109% (inactive). `CN=C(c1ccccc1)c1c(C)cccc1C`: the fluorescence ratio to DMSO was 103% (inactive).

As to `CCNC(=O)c1c(O)c2cccc3c2n(c1=O)CC3`, the fluorescence ratio to DMSO is 83.8% (inactive).

As to `Cc1csc(NC(=O)c2ccc(-c3ccc(Cl)cc3Cl)o2)n1`, the fluorescence ratio to DMSO was 96.6% (inactive). Take `Cc1cc(C(=O)Nc2ccc(C)c(S(=O)(=O)N3CCOCC3)c2)c2ccccc2n1`: the fluorescence ratio to DMSO is 91.8% (inactive).

On to `COc1ccc(S(=O)(=O)N2CCOC2CNC(=O)C(=O)NCc2ccc(F)cc2)cc1` (stereo unspecified), for which the fluorescence ratio to DMSO is 113% (inactive). The result for `COc1cccc(-c2sc3ccc(OC)cc3c2-c2ccc(OCCN3CCCCC3)cc2)c1` reads 103% (inactive); that for `CCOC(=O)c1c(NC(=S)NC(=O)c2ccco2)sc2c1CCCC2`, 81.2% (inactive). On to `COc1ccc(-c2sc3ccccc3c2-c2ccc(OCCN3CCOCC3)cc2)cc1`, for which the fluorescence ratio to DMSO is 108% (inactive). As for `Cc1nc2c(C(=O)NCc3ccc4c(c3)OCO4)c[nH]n2c(=O)c1Cc1ccccc1F`, the fluorescence ratio to DMSO was 84.3% (inactive).
